The record followed here is PubChem BioAssay (Tox21).

Values joined by “and” are separate entries in the source; they are usually repeats but may differ in a detail not shown here. Equal entries are not always repeated. Inconclusive results are not listed. Where a call stands in place of a potency, no number is given. Some compounds were tested as several samples or in several runs, with calls that do not always agree. Active and inactive are the calls of the source. The call rests on the fitted dose curve.
Potency means the concentration at half of the fitted maximal effect.

The experiment in a line: qHTS assay to identify small molecule agonists of the hypoxia (HIF-1) signaling pathway - cell viability counter screen (AID 1224844). Further: nearly all actives have a fitted effect of over 50% in size. The note with it: HRE-bla ME-180 viability, CellTiter-Glo luminescence, 17 h; series mostly up to 76.8 µM. The text has this:
National Center for Advancing Translational Sciences [NCATS]
NIH Chemical Genomics Center [NCGC]
U.S. Environmental Protection Agency [EPA]
National Institutes of Environmental Health Sciences [NIEHS]
National Toxicology Program [NTP]
U.S. Food and Drug Administration [FDA]
Hypoxia-inducible factor-1 (HIF-1) is the major hypoxia-regulated transcription factor that controls cellular responses to low oxygen concentration. HIF-1 is composed of two subunits: hypoxia responsive HIF-1-alpha and constitutively expressed HIF-1-beta, which is also known as aryl hydrocarbon receptor nuclear translocator. During hypoxic conditions, HIF-1-alpha heterodimerizes with HIF-1-beta and translocates into the nucleus where the HIF-1 complex binds to the hypoxia-response element (HRE) and activates expression of target genes such as VEGF (vascular endothelial growth factor). The HIF-1 pathway is essential to normal growth and development, and is involved in the pathophysiology of cancer, inflammation, and ischemia.
Using a beta-lactamase reporter-gene under control of the hypoxia response element, a cell-based assay [CellSensor(TM) HRE-bla ME-180 from Life Technologies, Carlsbad, CA] was used to measure hypoxia-induced signaling. Tox21 10K library compounds were measured for their ability to induce the reporter gene activity. The cytotoxicity of the Tox21 compound library against HRE-bla ME-180 cell line was tested in parallel by measuring cell viability using CellTiter-Glo assay (Promega, Madison, WI) in the same assay wells.
Tox21 Assay Protocol Summary:
HRE-bla ME-180 cells were dispensed at 2,000 cells per well in 6 uL of assay medium containing 0.5% dialyzed FBS into black wall/clear-bottom 1536-well plates using a Multidrop Combi (Thermo Scientific, Waltham, MA) dispenser. After the assay plates were incubated at 37C and 5% CO2 for 5 hrs, 23 nL of compounds dissolved in DMSO, positive controls or DMSO only was transferred to each well of the assay plate using a Pintool station (Kalypsys, San Diego, CA). The assay plates were incubated at 37C and 5% CO2 for 17 hrs. One uL of LiveBLAzerTM B/G FRET substrate (CCF4-AM) (Life Technologies) was added to each well using a Flying Reagent Dispenser (FRD, Aurora Discovery, San Diego, CA). After 2 hr incubation at room temperature, fluorescence intensity (405 nm excitation, 460 nm and 530 nm emissions) was measured using an Envision plate reader (PerkinElmer, Shelton, CT). For cytotoxicity, 4 ul/well of CellTiter-Glo reagent was added into the assay plates using an FRD. After 30 min incubation at room temperature, the luminescence intensity was measured using a ViewLux plate reader (PerkinElmer).
For orientation: Quantitative high-throughput screening tests each substance at several concentrations.
With `O=C(O)COc1ccc(Cl)cc1Cl`, the Potency result is “inactive”.

As for `COc1ccccc1N`, the Potency entry was “inactive”.

In the case of `Oc1ccccc1-c1ccccc1`, the Potency entry is “inactive”.

Take `Nc1ccc(-c2ccc(N)c(Cl)c2)cc1Cl`: the Potency result is “inactive”.

`O=C(O)C(Cl)(Cl)Cl`: the Potency entry was “inactive”.

Turning to `CCC(=O)C(CC(C)N(C)C)(c1ccccc1)c1ccccc1` (stereo not given), the Potency entry was “inactive”.

For `O=C(O)CCl`, the Potency result was “inactive”.

With `COP(=O)(OC)OC=C(Cl)Cl`, the Potency result was “inactive”.

As to `CCCCn1cc[n+](C)c1C`, the Potency result is “inactive”.

On to `Nc1ccc(-c2ccc(N)cc2)cc1`, for which the Potency entry is “inactive”.

Turning to `COCC(=O)N(c1c(C)cccc1C)C(C)C(=O)OC` (stereo not given), the Potency entry was “inactive”.

As for `Cc1cc(Cl)ccc1OCC(=O)O`, the Potency result is “inactive”.

Regarding `O=[N+]([O-])O`, the Potency entry is “inactive”.

With `CCCCCCCCCCCCCC[P+](CCCCCC)(CCCCCC)CCCCCC`, the Potency is 11 µM (active) and 17.5 µM (active) and inactive.

As for `C[N+](C)(C)Cc1ccccc1`, the Potency entry was “inactive”.

For `OCCOc1ccccc1`, the Potency result was “inactive”.

In the case of `Oc1cccc2cccnc12`, the Potency is 1.1 µM (active) and inactive.

For the compound `CC(Cl)(Cl)C(=O)O`, the Potency entry is “inactive”.

Consider `Nc1ccc(Cl)cc1`, for which the Potency result is “inactive”.

Consider `O=C(O)CC(O)(CC(=O)O)C(=O)O`, for which the Potency entry was “inactive”.

Regarding `CCCCn1cc[n+](C)c1`, the Potency result was “inactive”.

Take `C[C@]12CCC(=O)C=C1CC[C@@H]1[C@@H]2CC[C@]2(C)C(=O)CC[C@@H]12`: the Potency entry was “inactive”.

With `O=c1nc(O)n(Cl)c(=O)n1Cl`, the Potency result is “inactive”.

As for `CC[N+](CC)(CC)CC`, the Potency result is “inactive”.

Regarding `CCCCCCCCCCCCOS(=O)(=O)O`, the Potency was 48.3 µM (active) and inactive.

As for `CCCC[N+]1(C)CCCC1`, the Potency entry was “inactive”.

Regarding `CCC[N+]1(C)CCCCC1`, the Potency result was “inactive”.

As for `CCCCCCn1cc[n+](C)c1`, the Potency entry was “inactive”.

Turning to `CC(=O)O`, the Potency entry was “inactive”.

As to `N#CS`, the Potency result was “inactive”.

For `COP(=O)(OC)C(O)C(Cl)(Cl)Cl` (stereo not given), the Potency result is “inactive”.

As for `Cc1cc(Cl)ccc1N`, the Potency result was “inactive”.

In the case of `CCCC[n+]1ccc(C)cc1`, the Potency result is “inactive and 38.7 µM (active)”.

In the case of `O=C(O)c1ccccc1O`, the Potency entry is “inactive”.

Take `Cc1cc(-c2ccc(N)c(C)c2)ccc1N`: the Potency result is “inactive”.

Take `CCCCCCCCn1cc[n+](C)c1`: the Potency result is “inactive”.

As to `CCCC[n+]1ccccc1C`, the Potency result was “inactive”.

With `O=C(O)C(Cl)Cl`, the Potency result is “inactive”.

As for `CCC[N+]1(C)CCCC1`, the Potency entry was “inactive”.

For `Nc1ccccc1`, the Potency entry was “inactive”.
